Read-out in assay [1]: Monocyte Chemoattractant Protein-1 (MCP1), CCL2 (gene 6347)
The assay can be described thus: BSK_3C_MCP1: BioMAP Diversity Plus: 3C Assay for Monocyte Chemoattractant Protein-1 (MCP1) Biomarker Activity (AID 2283017). The conditions noted are these: primary human endothelial cells (HUVEC); actives raise or lower the signal. An outline of the steps:
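ELISA read-out of MCP-1 from human umbilical vein endothelial cell cultures harvested 24 h post-dosing. Gain or loss of signal was fitted relative to DMSO.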

Read-out in assay [2]: Monocyte Chemoattractant Protein-1 (MCP1), CCL2 (gene 6347)
Description: BSK_4H_MCP1: BioMAP Diversity Plus: 4H Assay for Monocyte Chemoattractant Protein-1 (MCP1) Biomarker Activity (AID 2283018). The conditions noted are these: primary human endothelial cells (HUVEC); actives raise or lower the signal. An outline of the steps: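 Human umbilical vein endothelial cells (4H system) dosed with chemical; MCP-1 measured by ELISA 24 h after dosing. Bidirectional curve fitting against DMSO negative control as baseline; parallel SRB total-protein staining tracks overt cytotoxicity.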

Read-out in assay [3]: Human Leukocyte Antigen - DR isotype (HLADR), HLA-DRA (gene 3122)
The assay can be described thus: BSK_3C_HLADR: BioMAP Diversity Plus: 3C Assay for Human Leukocyte Antigen - DR isotype (HLADR) Biomarker Activity (AID 2283019).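 On outcome: ELISA of cell-surface HLA-DR on HUVEC 24 h after dosing.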 The conditions noted are these: primary human endothelial cells (HUVEC); actives raise or lower the signal. An outline of the steps:
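ELISA readout of surface HLA-DR on human umbilical vein endothelium, taken 24 h after chemical treatment. Gain- and loss-of-signal were both fitted relative to DMSO.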

Read-out in assay [4]: Interleukin-8 (IL8), CXCL8 (gene 3576)
The assay can be described thus: BSK_3C_IL8: BioMAP Diversity Plus: 3C Assay for Interleukin-8 (IL8) Biomarker Activity (AID 2283020). The conditions noted are these: primary human endothelial cells (HUVEC); actives raise or lower the signal. An outline of the steps: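 Primary human umbilical vein endothelial cells (3C system) were exposed to test chemical for 24 h, then IL-8 was quantified by ELISA. Responses were fitted bidirectionally against DMSO vehicle as baseline.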

Read-out in assay [5]: Monokine induced gamma interferon (MIG), CXCL9 (gene 4283)
The assay can be described thus: BSK_3C_MIG: BioMAP Diversity Plus: 3C Assay for Monokine induced gamma interferon (MIG) Biomarker Activity (AID 2283021). The conditions noted are these: primary human endothelial cells (HUVEC); actives raise or lower the signal. An outline of the steps:
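Primary human umbilical vein endothelial cells in the 3C system were exposed to chemical for 24 h, after which MIG was quantified by ELISA. Activity was fitted bidirectionally against DMSO as negative control and baseline.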

Assay [6] in a line: BSK_3C_SRB: Viability Assessment in the BioMAP Diversity Plus: 3C Assay (AID 2283023).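 Further: fitted both ways against DMSO so a hit may be signal rise or drop.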 The conditions noted are these: primary human endothelial cells (HUVEC). The method in brief: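 Absorbance at 560 nm of sulforhodamine B-stained (0.1%) total protein served as a cytotoxicity readout in human umbilical vein endothelial cells, 24 h after chemical treatment. Signal was fitted bidirectionally relative to DMSO.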

Assay [7] in a line: BSK_3C_Vis: BioMAP Diversity Plus: 3C Assay for Morphology Visualization (AID 2283025).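 Further: fitted both ways so gain or loss versus DMSO counts.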 The conditions noted are these: primary human endothelial cells (HUVEC). An outline of the steps: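 Human umbilical vein endothelial cells in the 3C system were imaged by light microscopy 24 h after chemical dosing to record cell morphology. Activity was fitted bidirectionally against DMSO as negative control and baseline; the endpoint serves as a background control.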

Read-out in assay [8]: Pselectin, SELP (gene 6403)
Description: BSK_4H_Pselectin: BioMAP Diversity Plus: 4H Assay for Pselectin Biomarker Activity (AID 2283026). The conditions noted are these: primary human endothelial cells (HUVEC); actives raise or lower the signal. An outline of the steps: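 Primary human umbilical vein endothelial cells were exposed to test chemical for 24 h, then cell-surface P-selectin was quantified by ELISA. Activity was fitted bidirectionally against DMSO as negative control and baseline.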

In assay [9] the target is human Vitamin D Receptor (VDR), VDR (gene 7421) (UniProt P11473). Description: ATG_VDR_TRANS: Attagene TRANS-FACTORIAL HepG2 Assay for human Vitamin D Receptor (VDR) (AID 2283022; active means hit-call score of the fitted dose curve at least 0.9, where 1 is the maximum). An outline of the steps: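 Steps: transfect HepG2 with GAL4-UAS-driven reporter constructs; dose compounds 24 h; isolate RNA, reverse-transcribe, PCR-amplify with 6-FAM-labelled primer extension and HpaI digestion; quantify fragments by capillary electrophoresis relative to DMSO.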

Read-out in assay [10]: Matrix Metallopeptidase 1 (MMP1), MMP1 (gene 4312)
Description: BSK_BE3C_MMP1: BioMAP Diversity Plus: BE3C Assay for Matrix Metallopeptidase 1 (MMP1) Biomarker Activity (AID 2283024). The conditions noted are these: primary human bronchial epithelial cells; actives raise or lower the signal. The method in brief:
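Primary human bronchial epithelial cells were dosed with test chemicals, and MMP1 levels were measured by ELISA 24 h later. Data were fitted bidirectionally against DMSO as the negative control and activity baseline.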

SMILES strings stand for the structures. Results filed as inconclusive are left out. The source made the active and inactive calls. How the source made its calls, unless noted: active means hit-call score of the fitted dose curve at least 0.9, where 1 is the maximum; inactive means score below 0.9.

Chain of human Vitamin D Receptor (VDR), VDR (gene 7421) (P11473 whole entry, looked up, the tested form may be a part): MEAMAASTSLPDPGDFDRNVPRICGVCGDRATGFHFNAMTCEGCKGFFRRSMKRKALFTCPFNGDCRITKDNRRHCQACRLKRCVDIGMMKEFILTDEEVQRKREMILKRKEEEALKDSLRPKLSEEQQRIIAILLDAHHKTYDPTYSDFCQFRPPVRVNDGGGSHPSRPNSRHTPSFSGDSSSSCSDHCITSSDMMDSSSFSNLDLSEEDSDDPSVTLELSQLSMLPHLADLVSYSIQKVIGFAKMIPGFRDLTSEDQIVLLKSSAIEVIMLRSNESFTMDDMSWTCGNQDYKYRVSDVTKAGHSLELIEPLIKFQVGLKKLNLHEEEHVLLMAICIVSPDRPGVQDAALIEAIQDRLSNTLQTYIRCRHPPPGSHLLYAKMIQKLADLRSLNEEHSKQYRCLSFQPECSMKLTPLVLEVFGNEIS

On to `O=[Si]=O`, for which the outcome in assay [1], in assay [2], in assay [3], in assay [4], in [5] and in assay [6] was inactive. Also, the outcome in [7] and in [8] was inactive.
As for `OCC(O)CO`, the outcome in assay [1], in assay [2], in assay [3], in [4], in assay [6] and in assay [7] was inactive.
As to `C=CCc1ccc(OC)c(OC)c1`, the outcome in assay [1], in assay [2], in [3], in [4], in assay [9] and in assay [6] was inactive. Moreover, the outcome in [7] and in assay [8] was inactive.
On to `OCC(CO)n1cnc(-c2ccc(F)cc2)c1-c1ccnc(Oc2ccccc2)n1`, for which the AC50 in assay [1] is 1.08 µM (active); in assay [3], 0.254 µM (active); in assay [4], 0.852 µM (active). The outcome in assay [2], in assay [6] and in [7] was inactive.
For `CS(=O)(=O)c1ccc([C@@H](C[C@H]2CCC(=O)C2)C(=O)Nc2cnccn2)cc1Cl`, the outcome in [1], in assay [2], in assay [3], in assay [4], in assay [9] and in assay [6] was inactive. Further, the result in assay [10], in [7] and in [8] was inactive.
For `CC(=O)OCC(COC(C)=O)OC(C)=O`, the result in assay [1], in assay [2], in [3], in assay [4], in assay [9] and in assay [6] was inactive. Further, the result in assay [7] and in [8] was inactive.
As to `Cc1c(C)c2c(c(C)c1O)CCC(C)(COc1ccc(CC3SC(=O)NC3=O)cc1)O2` (configuration not stated), the AC50 is 30.6 µM (active) in assay [1]; 9.95 µM (active) in [2]; 20 µM (active) in [4]; 17.3 µM (active) in [6]; 33.9 µM (active) in assay [10]; 20 µM (active) in assay [7]. In addition, the AC50 in assay [8] was 14 µM (active). Moreover, in [9], the result was inactive.
On to `O=C(O)CC(O)(CC(=O)O)C(=O)O`, for which the outcome in assay [1], in assay [2], in assay [3], in assay [4], in assay [6] and in assay [10] was inactive. Also, the outcome in assay [7] and in [8] was inactive.
As to `COC(=O)[C@H]1[C@H]2C[C@@H]3c4[nH]c5cc(OC)ccc5c4CCN3C[C@H]2C[C@@H](OC(=O)c2cc(OC)c(OC)c(OC)c2)[C@@H]1OC`, the AC50 was 16.9 µM (active) in [1]; 5.85 µM (active) in assay [2]; 25.8 µM (active) in assay [3]; 16.9 µM (active) in assay [4]; 24.9 µM (active) in assay [6]; 25.6 µM (active) in assay [8]. Moreover, in assay [10], the result was inactive.
Consider `CC(C)NCC(O)c1ccc(O)c(O)c1` (configuration not stated), for which the result in [1], in assay [2], in [3], in assay [4], in assay [6] and in assay [10] was inactive. In [7], the result was inactive.
In the case of `CCCCCCC(C=O)=Cc1ccccc1`, the AC50 in [1] was 35 µM (active); in [3] it was 36.7 µM (active); in [4], 30.1 µM (active); in [6] it was 31 µM (active); in [7], 37.5 µM (active). Moreover, the outcome in assay [2] and in assay [9] was inactive.
For the compound `N[C@@H](Cc1c[nH]c2ccccc12)C(=O)O`, the outcome in [1], in [2], in [3], in assay [4], in assay [6] and in assay [10] was inactive. In addition, the result in assay [7] and in assay [8] was inactive.
For `Cc1ccc(C(C)(C)C)c(O)c1`, the AC50 in assay [1] is 34.7 µM (active). In addition, the result in assay [2], in assay [3], in [4], in assay [9], in assay [6] and in assay [7] was inactive. In assay [8], the result was inactive.
For the compound `NC(=Nc1ccccc1)Nc1ccccc1`, the outcome in assay [1], in assay [2], in assay [3], in [4], in assay [6] and in [10] was inactive. For the same compound, the outcome in [7] was inactive.
Take `Cc1ccc(-c2cc(C(F)(F)F)nn2-c2ccc(S(N)(=O)=O)cc2)cc1`: the AC50 was 37.8 µM (active) in assay [1]; 27.8 µM (active) in [2]; 31 µM (active) in assay [3]; 32.7 µM (active) in [4]; 23.1 µM (active) in assay [6]; 31.7 µM (active) in [10]. Besides, the AC50 in [7] was 37.5 µM (active); in assay [8], 25.8 µM (active).
For the compound `CCCCCCCC(=O)OC`, the result in [1], in [2], in [3], in assay [4], in [9] and in assay [6] was inactive. Also, the outcome in assay [7] and in assay [8] was inactive.
As for `O=C1O[C@H]([C@H](O)CO)C(O)=C1O`, the result in assay [1], in [2], in assay [3], in assay [4], in [6] and in assay [7] was inactive. Also, in assay [8], the outcome was inactive.
`O=Cc1ccccc1C=O`: the result in [1], in [2], in assay [3], in [4], in assay [6] and in assay [10] was inactive. In addition, the outcome in [7] and in [8] was inactive.
On to `CC(C)c1cccc(C(C)C)c1`, for which the result in assay [1], in assay [2], in assay [3], in assay [4], in assay [6] and in [10] was inactive. In addition, the result in [7] and in [8] was inactive.
On to `CCCC[C@H]1CN(CC2CCOCC2)C(=O)OC12CCN(C1(C)CCN(C(=O)c3c(C)ncnc3C)CC1)CC2`, for which the outcome in [1], in assay [2], in [3], in assay [4], in assay [6] and in assay [10] was inactive. For the same compound, in assay [7], the result was inactive.
Turning to `CCOCCOCCO`, the outcome in [1], in [2], in assay [3], in [4], in assay [6] and in assay [7] was inactive.
In the case of `CCCCC(CC)COP(=O)(OCC(CC)CCCC)OCC(CC)CCCC` (configuration not stated), the AC50 in [1] was 18.2 µM (active); in assay [2] it was 20 µM (active); in assay [3] it was 20 µM (active); in [4], 14 µM (active); in assay [6], 20 µM (active); in assay [7], 13.7 µM (active). Moreover, the AC50 in assay [8] is 12.2 µM (active). In addition, the compound was called inactive in assay [9].
Take `CCCCCCCCCCCCCCOS(=O)(=O)O`: the result in assay [1], in assay [2], in assay [3], in assay [4], in [6] and in assay [7] was inactive. Further, the outcome in assay [8] was inactive.
Take `CN(C)C(=O)NC1(c2ccccc2)CCN(CC[C@@]2(c3ccc(F)c(F)c3)CN(C(=O)c3ccccc3)CCO2)CC1`: the result in [1], in assay [2], in [3], in [4], in assay [9] and in assay [6] was inactive. Also, the outcome in assay [7] and in assay [8] was inactive.
On to `COC(=O)CCC(=O)OC`, for which the result in assay [1], in assay [2], in assay [3], in [4], in assay [6] and in assay [7] was inactive. Besides, the result in assay [8] was inactive.
As for `CC(=O)S[C@H](C(=O)N[C@H]1Cc2ccccc2[C@H]2CCC[C@@H](C(=O)O)N2C1=O)C(C)C`, the result in [1], in assay [2], in [3], in assay [4], in assay [6] and in assay [7] was inactive.
Turning to `O=C1NC(=O)C(c2ccccc2)(c2ccccc2)N1`, the outcome in assay [1], in assay [2], in [3], in assay [4], in [6] and in assay [7] was inactive. Also, the outcome in assay [8] was inactive.
As for `CC(C)OC(=O)C(C)(C)Oc1ccc(C(=O)c2ccc(Cl)cc2)cc1`, the half-maximal activity concentration (AC50) in assay [1] was 30.2 µM (active); in assay [2] it was 25.3 µM (active); in [3] it was 14.2 µM (active); in assay [4], 14.1 µM (active); in assay [6], 14.8 µM (active); in assay [7], 39 µM (active). Besides, in assay [8], the AC50 is 32.8 µM (active). Moreover, the result in assay [9] was inactive.
In the case of `C#CC(O)C(CC)CCCC` (configuration not stated), the result in assay [1], in assay [2], in [3], in assay [4], in assay [6] and in assay [10] was inactive. Further, the outcome in [7] and in assay [8] was inactive.
Consider `Cc1occc(=O)c1O`, for which the outcome in [1], in assay [2], in assay [3], in assay [4], in [9] and in [6] was inactive. The result in assay [10], in assay [7] and in [8] was inactive.
As for `CC(C)(O)c1ccc(CNC(=O)c2cccnc2Oc2ccc(F)cc2)cc1`, the result in [1], in assay [2], in assay [3], in assay [4], in [6] and in assay [7] was inactive. Besides, the result in assay [8] was inactive.

Broadly, the AC50 is the concentration at which the activity in the assay is half-maximal.

The values above are taken from PubChem BioAssay (EPA / NIEHS).
